aSyn 5UTR act = Activators working through SNCA 5'UTR binding (MLPCN); alpha-synuclein 5'UTR reporter, activators screen; AID 1814; hit rate 7.1% among 300,000; activity score, % (tested at 7.5 µM), hits read low; in the data active = activity score below about -60%
* hit, by the source's call. Not all results are given here.

SMILES	aSyn 5UTR act
COc1ccccc1-n1cnc2cc(NCc3cccs3)ccc21	55
Cc1ccsc1/C=N/Nc1ncnc2nc[nH]c12	-90*
COc1ccccc1NC(=O)c1oc2ccc(C)cc2c1C	-203*
CC1CCCN(c2ncnc3c2cnn3-c2ccc(Cl)cc2)C1 (stereo unspecified)	98
CCOC(=O)C(CC)(CC)C(=O)/C=C/c1cccc(Br)c1	-74*
Cc1ccc(CN=C(N)Nc2nc(C)cc(C)n2)cc1	117
Cc1nc2ccc(C(=O)Nc3cccc([N+](=O)[O-])c3)cc2s1	-127*
c1ccc2sc(NCC3CCCO3)nc2c1 (stereo unspecified)	-151*
COC(=O)/C(C#N)=C/c1c[nH]c2ccccc12	-96*
CCOCC(=O)Nc1nnc(C2CCCCC2)s1	-123*
CCOC(=O)c1cnn(-c2cc(Oc3ccccc3)ncn2)c1N	-101*
Cc1ccccc1CSc1nnc(-c2ccncc2)o1	-86*
CC/C(=N/NC(=O)c1ccccc1)c1ccc(OCCN2CCOCC2)cc1	-103*
Cc1cccc2c1-c1sc(C(=O)N3CCCCC3)cc1CO2	-100*
NNC(=O)c1sc(-c2ccc(Cl)cc2)cc1N	-82*
CCN1C(=O)N/C(=C/c2cc(C)n(Cc3ccccc3)c2C)C1=O	-63*
N/C(=N\c1nc2ccccc2o1)NC(=O)c1ccc(Cl)cc1	-87*
COc1cc2c(cc1NC(=O)C(C)Sc1ccc(C)cc1)oc1ccccc12 (stereo unspecified)	-109*
CC(=O)Nc1sc(N/N=C\c2ccccc2)nc1-c1cccs1	-114*
COC(=O)c1ccc(OCCOc2ccccc2)cc1	-131*
O=C(NCCC1CCCC1)c1cccs1	-69*
COc1ccc2c(c1)Cc1sc(NC(C)=O)nc1-2	-169*
CC(=O)NC(=S)Nc1sc2c(c1C(N)=O)CCC(C)C2 (stereo unspecified)	-83*
Cc1nc2ccccn2c1C(=O)Nc1ccc(Cl)cc1	-160*
Oc1c(C=Nc2ccccc2Cl)[nH]c2ccccc12	-101*
SMILES	aSyn 5UTR act
COc1cccc(Nc2nnc(SCc3nc4ccccc4s3)s2)c1	-208*
CCOc1cccc(C=Nc2cc(C)cc(C)c2O)c1O	-85*
Nc1nc(CSc2ncn(-c3ccccc3)n2)cs1	-154*
O=C(Nc1nc2ccccc2[nH]1)c1cccs1	-91*
CN(C)/C=C/C(=O)c1ccc(Br)cc1	-70*
Cc1cccc(C(=O)Nc2nc(C)c(C(=O)Nc3ccc4c(c3)CCC4)s2)c1	-121*
O=C(NC1=NCCS1)C1COc2ccccc2O1 (stereo unspecified)	98
CCOC(=O)c1c(C)[nH]c(C2=NNC(=Nc3ccccc3)SC2)c1C	-97*
Cc1ccc(NCCC(=O)c2ccccc2)cc1Cl	-134*
O=C(NCc1ccccc1)c1cccc(COc2ccc(Cl)cc2)c1	-162*
c1ccc(-c2onc(-c3ccco3)c2-c2ccc3[nH]ccc3c2)cc1	-65*
COc1cc(/C=N/NC(=O)c2cccc(C)c2)ccc1OCC(=O)Nc1ccccc1	-128*
CCCc1ccc(Oc2cc(Cl)nc(N)n2)cc1	-149*
Cc1ccc(/C=C/c2nc3ccccc3c(=O)[nH]2)cc1	68
O=C(CSc1ncn[nH]1)Nc1ccc2c(c1)OCCO2	-62*
CCCOc1ccc(-c2cnc(N)s2)cc1	-158*
Nc1c(C(=O)N/N=C/c2ccccc2)cnn1-c1ccccc1	-108*
CCOC(=O)c1ccc(NC(=O)CC2SCCNC2=O)cc1 (stereo unspecified)	-81*
COC(=O)c1ccc(/C=C/c2nc3ccccc3c(=O)[nH]2)cc1	-136*
Fc1ccccc1OCCSc1nnnn1-c1ccccc1	-83*
Cc1ccc(NCCC(=O)c2cccs2)cc1	-164*
O=C(Nc1ccccc1)c1ccc(CSc2ncccn2)cc1	-95*
O=C(N/N=C/c1cc([N+](=O)[O-])ccc1O)c1ccc(COc2ccc3c(c2)CCC3)o1	87
O=C(NCC(c1cccs1)N1CCOCC1)c1ccc(Br)o1 (stereo unspecified)	-71*
COc1ccc(NC(=O)COc2ccc(C)cc2)c([N+](=O)[O-])c1	-143*
SMILES	aSyn 5UTR act
Nc1ccc(C(=O)Nc2cccc(N)c2)cc1	-67*
COc1cccc(C(=O)Nc2ccccc2F)c1	-73*
N#C/C(=C\c1ccncc1)c1nc2ccccc2[nH]1	-77*
CCOC(=O)c1ccc(NC(=O)C(=O)NCc2ccco2)cc1	-82*
O=C(NC1CCCC1)c1n[nH]c2ccccc12	-86*
O=C(O)/C=C/C(=O)Nc1ccc2c(c1)C(=O)c1ccccc1C2=O	-65*
CCc1cc2cc(C(=O)Nc3ccc(F)cc3)sc2s1	-150*
Brc1ccc(/C=C/C=N/Nc2nc3ccccc3s2)cc1	-73*
Cc1nc(C)c(-c2ccc(SCc3ccccc3C)nn2)s1	-97*
COc1cccc(NC(=O)c2cc(=O)c3ccccc3o2)c1	-72*
FC(F)(F)c1cnc(COc2ccc(Cl)cc2Cl)c(Cl)c1	-82*
Cn1cccc1C(=O)C(=O)Nc1ccc(F)c(F)c1	-176*
CC(=Nc1cccc(O)c1)c1sc2ccccc2c1O	-236*
Cc1cc(CNC(=O)c2ccc3nc(Cc4ccccc4F)oc3c2)nn1C	-135*
CSc1nc2ccc3nc(NC(=O)c4ccccc4)sc3c2s1	-318*
CCOc1ccc2nc(-c3cc(NC(C)=O)ccc3O)sc2c1	-161*
Cc1ccc(NC(=O)CN2CCCCCC2)c(Br)c1	-204*
COc1cc(/C=N/N=C2/NC(=O)C(CC(=O)O)S2)ccc1OCc1ccc(Cl)cc1 (stereo unspecified)	-149*
Cc1ccc(-n2ncc3c(NCc4ccccc4)ncnc32)cc1	-189*
Cc1nccc(-c2cc(-c3ccc(Cl)cc3Cl)no2)n1	-135*
CCCN1C=CC(=C2C(=O)c3ccccc3C2=O)C=C1	132
Cc1cc(NC(=O)c2sc3ccccc3c2O)no1	-64*
O=C(CSc1nccn1-c1ccc(F)cc1)Nc1ccc2c(c1)OCO2	-65*
Cc1cc(C)c2c(CCl)cc(=O)oc2c1	91
Brc1ccc(-c2csc(-c3ccncc3)n2)cc1	-195*
SMILES	aSyn 5UTR act
Nc1nnnn1/N=C/c1ccc(N2CCCCC2)c([N+](=O)[O-])c1	-64*
CCN(C(=O)c1cccs1)c1nnc(-c2ccncc2)s1	-76*
O=C(Nc1ccc(NC(=O)c2cc3ccccc3o2)cc1)c1ccco1	-95*
CC(C)Nc1ccc(Nc2ccnc3cc4ccccc4cc23)cc1	99
Cc1cccn2cc(-c3ccc4c(c3)NC(=O)CO4)nc12	-97*
O=C(/C=C/c1ccc[nH]1)c1ccccc1	-64*
O=C(Nc1ccccc1)c1ccc(COc2ccccc2)cc1	-109*
Cc1nc2oc3ccc(F)cc3c(=O)c2cc1C(=O)NC(C)(C)C	-76*
CCOC(=O)/C(C#N)=C/c1cc2ccccc2nc1Cl	-80*
Cn1c(SCc2cccc(F)c2)nnc1-c1cnccn1	-98*
Cc1ccc2cccc(OCCCOc3ccccc3F)c2n1	-74*
Cc1cccc(OCCOC(=O)c2c(-c3ccccc3)noc2C)c1	-97*
O=C(Cc1ccccc1)NC(=S)Nc1ccc2oc(-c3ccccc3F)nc2c1	-187*
COc1ccc(NCN2C(=O)C3C4C=CC(C4)C3C2=O)cc1 (stereo unspecified)	-67*
